Measurements: the supplement of paper PMC10849652
The full data set covers some 7,900 targets. This sample favours those with a hit. About 0.6% of all pairs of compound and target were hits. Unmarked numbers belong to inactive results.

compound: CC(C)N(C[C@H]1O[C@@H](n2cnc3c(N)ncnc32)[C@H](O)[C@@H]1O)[C@H]1C[C@@H](CCc2nc3cc(C(C)(C)C)ccc3[nH]2)C1 [pinometostat]; assay: log2 fold change, soluble protein after heating vs DMSO (PISA); higher = thermal stabilisation; K562 cells, 10 uM, 30 min; active = over 0.2 and 3.5 SD of the protein, either way, in both replicates (recomputed)
Procedure, shortened: (§1)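 Aliquots of K562 cells (2×10^6 cells/mL) treated with 10 μM compound for 30 min were heated for 3 min over 48°C-58°C. After pooling and extraction in PBS with 0.5% NP-40 at 4°C, soluble protein from a 21,000xg, 90 min spin was quantified by TMTpro 16plex LC-MS/MS with channel sums equalised. Thermal stability is expressed against control samples, from duplicates, as a log2 fold change.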

Sequence of UniProt O15027 (O15027 whole entry, looked up): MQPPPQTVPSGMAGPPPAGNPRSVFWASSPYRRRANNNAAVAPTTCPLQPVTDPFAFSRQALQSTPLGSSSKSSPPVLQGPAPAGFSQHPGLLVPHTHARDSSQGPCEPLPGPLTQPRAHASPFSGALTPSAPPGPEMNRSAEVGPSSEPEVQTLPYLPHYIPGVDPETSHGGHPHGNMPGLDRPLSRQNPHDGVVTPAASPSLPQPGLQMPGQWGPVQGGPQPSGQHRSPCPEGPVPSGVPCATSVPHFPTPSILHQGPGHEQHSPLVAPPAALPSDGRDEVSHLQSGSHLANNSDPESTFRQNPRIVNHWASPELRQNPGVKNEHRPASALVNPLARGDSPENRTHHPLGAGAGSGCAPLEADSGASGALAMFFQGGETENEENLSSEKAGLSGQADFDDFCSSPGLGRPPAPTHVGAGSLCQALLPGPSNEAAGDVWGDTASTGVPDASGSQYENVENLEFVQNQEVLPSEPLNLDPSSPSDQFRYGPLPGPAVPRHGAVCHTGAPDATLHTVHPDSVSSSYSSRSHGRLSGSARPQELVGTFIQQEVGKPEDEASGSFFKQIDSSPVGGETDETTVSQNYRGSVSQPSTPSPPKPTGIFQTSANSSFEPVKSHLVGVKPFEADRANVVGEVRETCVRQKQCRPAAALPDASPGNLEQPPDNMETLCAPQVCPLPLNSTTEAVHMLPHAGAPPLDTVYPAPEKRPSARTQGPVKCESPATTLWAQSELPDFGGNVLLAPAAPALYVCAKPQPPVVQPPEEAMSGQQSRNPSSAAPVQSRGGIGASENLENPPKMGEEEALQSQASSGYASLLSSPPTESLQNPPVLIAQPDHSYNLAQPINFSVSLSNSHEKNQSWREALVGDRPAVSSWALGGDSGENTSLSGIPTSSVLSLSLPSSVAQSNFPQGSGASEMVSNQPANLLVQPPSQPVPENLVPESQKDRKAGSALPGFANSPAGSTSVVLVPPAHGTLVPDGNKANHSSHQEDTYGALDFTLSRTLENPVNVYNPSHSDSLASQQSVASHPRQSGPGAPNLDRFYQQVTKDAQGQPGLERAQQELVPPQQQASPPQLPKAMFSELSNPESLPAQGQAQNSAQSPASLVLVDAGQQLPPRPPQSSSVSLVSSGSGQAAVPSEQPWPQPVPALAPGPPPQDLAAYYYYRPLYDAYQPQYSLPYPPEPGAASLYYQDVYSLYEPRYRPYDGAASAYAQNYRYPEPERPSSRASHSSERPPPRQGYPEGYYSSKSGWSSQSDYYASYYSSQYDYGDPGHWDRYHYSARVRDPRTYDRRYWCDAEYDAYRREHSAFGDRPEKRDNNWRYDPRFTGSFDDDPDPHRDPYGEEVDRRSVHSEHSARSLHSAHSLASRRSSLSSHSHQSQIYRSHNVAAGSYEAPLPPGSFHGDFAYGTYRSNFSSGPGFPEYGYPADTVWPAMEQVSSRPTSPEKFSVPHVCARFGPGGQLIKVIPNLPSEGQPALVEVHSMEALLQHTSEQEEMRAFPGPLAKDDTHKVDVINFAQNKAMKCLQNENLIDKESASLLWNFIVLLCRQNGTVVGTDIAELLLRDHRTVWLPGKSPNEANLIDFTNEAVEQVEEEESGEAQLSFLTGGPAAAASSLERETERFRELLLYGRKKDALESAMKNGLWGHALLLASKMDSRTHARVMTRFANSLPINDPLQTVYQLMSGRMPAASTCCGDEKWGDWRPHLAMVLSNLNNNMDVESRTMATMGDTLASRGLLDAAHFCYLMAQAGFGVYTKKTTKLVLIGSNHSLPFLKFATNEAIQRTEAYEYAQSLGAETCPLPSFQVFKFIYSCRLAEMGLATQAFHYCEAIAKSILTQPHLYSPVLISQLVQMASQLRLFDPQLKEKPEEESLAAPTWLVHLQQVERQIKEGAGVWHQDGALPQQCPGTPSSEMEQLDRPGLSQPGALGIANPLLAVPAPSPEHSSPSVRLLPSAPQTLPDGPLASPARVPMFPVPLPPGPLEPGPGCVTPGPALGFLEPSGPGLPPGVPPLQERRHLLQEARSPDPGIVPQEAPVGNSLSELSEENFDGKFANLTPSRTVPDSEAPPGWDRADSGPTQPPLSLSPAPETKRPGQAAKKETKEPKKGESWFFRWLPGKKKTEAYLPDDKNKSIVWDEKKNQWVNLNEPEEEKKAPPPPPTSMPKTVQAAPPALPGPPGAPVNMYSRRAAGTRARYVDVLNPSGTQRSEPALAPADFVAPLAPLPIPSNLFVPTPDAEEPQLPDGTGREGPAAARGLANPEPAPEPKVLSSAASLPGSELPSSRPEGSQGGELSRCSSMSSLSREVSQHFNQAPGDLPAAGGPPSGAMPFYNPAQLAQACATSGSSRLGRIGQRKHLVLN
Sequence of UniProt Q5T8P6 (Q5T8P6 whole entry, looked up): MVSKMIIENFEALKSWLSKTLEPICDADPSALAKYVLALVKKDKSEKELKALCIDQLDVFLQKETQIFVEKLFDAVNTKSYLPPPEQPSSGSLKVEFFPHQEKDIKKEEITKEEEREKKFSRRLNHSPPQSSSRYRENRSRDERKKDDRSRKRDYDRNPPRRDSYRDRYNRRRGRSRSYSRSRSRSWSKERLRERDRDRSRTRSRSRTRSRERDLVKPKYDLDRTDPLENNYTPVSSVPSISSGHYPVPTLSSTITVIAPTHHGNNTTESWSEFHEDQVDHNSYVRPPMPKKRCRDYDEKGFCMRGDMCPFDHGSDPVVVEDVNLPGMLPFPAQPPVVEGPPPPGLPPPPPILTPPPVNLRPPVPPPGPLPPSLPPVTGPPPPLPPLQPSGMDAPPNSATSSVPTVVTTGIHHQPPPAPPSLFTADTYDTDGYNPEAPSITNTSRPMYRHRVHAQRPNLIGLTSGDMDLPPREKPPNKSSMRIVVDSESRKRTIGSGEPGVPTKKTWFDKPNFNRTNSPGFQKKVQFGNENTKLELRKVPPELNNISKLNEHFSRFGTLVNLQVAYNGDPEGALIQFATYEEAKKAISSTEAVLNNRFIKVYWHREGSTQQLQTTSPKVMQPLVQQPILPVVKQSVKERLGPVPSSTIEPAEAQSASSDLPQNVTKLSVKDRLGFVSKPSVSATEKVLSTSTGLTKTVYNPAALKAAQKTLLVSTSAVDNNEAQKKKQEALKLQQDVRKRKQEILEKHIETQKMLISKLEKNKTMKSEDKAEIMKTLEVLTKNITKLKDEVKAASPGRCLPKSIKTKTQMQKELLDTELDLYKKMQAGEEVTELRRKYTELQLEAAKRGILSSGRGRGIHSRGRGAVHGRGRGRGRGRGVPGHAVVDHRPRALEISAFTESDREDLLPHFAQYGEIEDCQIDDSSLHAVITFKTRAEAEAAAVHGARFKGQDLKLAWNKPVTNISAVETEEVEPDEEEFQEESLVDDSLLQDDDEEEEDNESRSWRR
Sequence of UniProt Q8N5L8 (Q8N5L8 whole entry, looked up): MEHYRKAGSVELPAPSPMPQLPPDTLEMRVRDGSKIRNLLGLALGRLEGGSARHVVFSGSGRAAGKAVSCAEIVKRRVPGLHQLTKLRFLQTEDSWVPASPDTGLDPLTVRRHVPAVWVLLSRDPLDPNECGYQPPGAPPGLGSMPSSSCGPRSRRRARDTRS
Sequence of UniProt Q5VZM2 (Q5VZM2 whole entry, looked up): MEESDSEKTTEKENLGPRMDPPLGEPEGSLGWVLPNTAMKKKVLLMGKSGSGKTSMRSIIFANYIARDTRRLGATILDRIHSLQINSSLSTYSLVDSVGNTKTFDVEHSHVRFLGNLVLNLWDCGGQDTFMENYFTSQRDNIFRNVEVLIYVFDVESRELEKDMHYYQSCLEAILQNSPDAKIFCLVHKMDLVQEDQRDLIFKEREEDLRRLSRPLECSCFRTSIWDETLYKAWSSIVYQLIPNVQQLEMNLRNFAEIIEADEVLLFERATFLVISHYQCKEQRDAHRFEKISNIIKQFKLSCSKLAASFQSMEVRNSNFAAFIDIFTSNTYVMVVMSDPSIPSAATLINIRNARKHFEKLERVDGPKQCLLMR
Sequence of UniProt Q86TU7 (Q86TU7 whole entry, looked up): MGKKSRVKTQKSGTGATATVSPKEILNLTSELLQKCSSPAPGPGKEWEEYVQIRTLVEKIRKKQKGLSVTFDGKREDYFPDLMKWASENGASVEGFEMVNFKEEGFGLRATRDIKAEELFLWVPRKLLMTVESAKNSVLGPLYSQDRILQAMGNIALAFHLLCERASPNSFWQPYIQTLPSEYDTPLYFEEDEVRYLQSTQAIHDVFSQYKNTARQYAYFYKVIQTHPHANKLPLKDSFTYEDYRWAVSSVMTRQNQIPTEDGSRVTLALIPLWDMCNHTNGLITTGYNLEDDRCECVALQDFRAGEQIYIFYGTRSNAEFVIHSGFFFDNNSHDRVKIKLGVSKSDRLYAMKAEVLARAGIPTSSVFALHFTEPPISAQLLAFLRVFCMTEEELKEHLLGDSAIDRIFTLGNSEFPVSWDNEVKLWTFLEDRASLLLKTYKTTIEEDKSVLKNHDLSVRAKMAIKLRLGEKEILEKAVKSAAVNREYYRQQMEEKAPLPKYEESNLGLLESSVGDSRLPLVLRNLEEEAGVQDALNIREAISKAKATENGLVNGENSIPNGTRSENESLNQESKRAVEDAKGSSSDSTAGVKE
Sequence of UniProt Q9UKM9 (Q9UKM9 whole entry, looked up): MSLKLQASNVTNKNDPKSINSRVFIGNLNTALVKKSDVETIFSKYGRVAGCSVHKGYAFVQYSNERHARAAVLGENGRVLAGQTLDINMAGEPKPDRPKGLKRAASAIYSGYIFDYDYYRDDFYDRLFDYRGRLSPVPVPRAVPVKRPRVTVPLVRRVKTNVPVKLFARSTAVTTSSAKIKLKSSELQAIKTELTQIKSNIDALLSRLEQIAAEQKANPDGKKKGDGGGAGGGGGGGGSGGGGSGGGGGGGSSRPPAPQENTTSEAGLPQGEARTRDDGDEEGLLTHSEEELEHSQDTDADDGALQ
Sequence of UniProt Q92930 (Q92930 whole entry, looked up): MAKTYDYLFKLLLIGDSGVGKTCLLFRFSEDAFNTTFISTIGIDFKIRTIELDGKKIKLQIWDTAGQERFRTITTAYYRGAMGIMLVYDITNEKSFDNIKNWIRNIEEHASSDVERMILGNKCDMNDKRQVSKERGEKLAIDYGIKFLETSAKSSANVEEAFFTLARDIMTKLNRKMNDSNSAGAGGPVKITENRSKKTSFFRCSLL

Q: How did the log2 fold change turn out when RPS12 (UniProt P25398) was run?
A: The log2 fold change was 0.024.

Q: For RUNX1 isoform 8 (UniProt Q01196), which log2 fold change is on record?
A: The log2 fold change was 0.069.

Q: With RAB9A (UniProt P51151) as the target, how does the log2 fold change read?
A: Its log2 fold change is -0.027.

Q: Which log2 fold change does the source give for RPS9 (UniProt P46781) here?
A: The log2 fold change was 0.206.

Q: Which log2 fold change does the source give for SCG3 (UniProt Q8WXD2) here?
A: The log2 fold change was -0.139.

Q: Which log2 fold change does the source give for RNPEP (UniProt Q9H4A4) here?
A: The log2 fold change was 0.018.

Q: How did the log2 fold change turn out when SCCPDH (UniProt Q8NBX0) was run?
A: The log2 fold change was -0.073.

Q: For RABGGTA (UniProt Q92696), which log2 fold change is on record?
A: Its log2 fold change is -0.027.

Q: With RRAGB (UniProt Q5VZM2) as the target, how does the log2 fold change read?
A: Its log2 fold change is 0.039.

Q: RPS21 (UniProt P63220) was tested. Which log2 fold change did it give?
A: The log2 fold change was -0.022.

Q: How did the log2 fold change turn out when RPP25L (UniProt Q8N5L8) was run?
A: The log2 fold change was -0.002.

Q: How did the log2 fold change turn out when SCAF11 (UniProt Q99590) was run?
A: Its log2 fold change is 0.157.

Q: RGS10 (UniProt O43665) was tested. Which log2 fold change did it give?
A: The log2 fold change was 0.087.

Q: For RPL38 (UniProt P63173), which log2 fold change is on record?
A: Its log2 fold change is 0.07.

Q: For RNF167 (UniProt Q9H6Y7), which log2 fold change is on record?
A: Its log2 fold change is 0.015.

Q: SESN2 (UniProt P58004) was tested. Which log2 fold change did it give?
A: The log2 fold change was 0.081.

Q: SEC31A (UniProt O94979) was tested. Which log2 fold change did it give?
A: Its log2 fold change is 0.071.

Q: Which log2 fold change does the source give for RBM27 (UniProt Q9P2N5) here?
A: Its log2 fold change is 0.028.

Q: How did the log2 fold change turn out when RAVER1 (UniProt E9PAU2) was run?
A: The log2 fold change was 0.052.

Q: With ROCK1 (UniProt Q13464) as the target, how does the log2 fold change read?
A: The log2 fold change was 0.027.

Q: With SDCBP (UniProt O00560) as the target, how does the log2 fold change read?
A: The log2 fold change was 0.057.

Q: RMC1 (UniProt Q96DM3) was tested. Which log2 fold change did it give?
A: The log2 fold change was -0.015.

Q: REL (UniProt Q04864) was tested. Which log2 fold change did it give?
A: The log2 fold change was 0.089.

Q: How did the log2 fold change turn out when RAB8B (UniProt Q92930) was run?
A: Its log2 fold change is -0.091.

Q: RPS20 isoform 2 (UniProt P60866) was tested. Which log2 fold change did it give?
A: The log2 fold change was 0.123.

Q: How did the log2 fold change turn out when RAC1 (UniProt P63000) was run?
A: Its log2 fold change is -0.127.

Q: SEC16A isoform 5 (UniProt O15027) was tested. Which log2 fold change did it give?
A: Its log2 fold change is 0.097.

Q: For RPRD1B (UniProt Q9NQG5), which log2 fold change is on record?
A: The log2 fold change was -0.038.

Q: How did the log2 fold change turn out when ROCK2 (UniProt O75116) was run?
A: The log2 fold change was 0.021.

Q: How did the log2 fold change turn out when RALY (UniProt Q9UKM9) was run?
A: Its log2 fold change is 0.129.

Q: Which log2 fold change does the source give for SETD3 (UniProt Q86TU7) here?
A: The log2 fold change was 0.002.

Q: How did the log2 fold change turn out when RBIS (UniProt Q8N0T1) was run?
A: The log2 fold change was 0.044.

Q: For RBM26 isoform 2 (UniProt Q5T8P6), which log2 fold change is on record?
A: The log2 fold change was -0.022.

compound: CC1=C(C(CC(=O)N1)C2=CC=C(C=C2)C(F)(F)F)C(=O)NC3=C(C=C4C(=C3)C=NN4)F; assay: as above
Procedure, shortened: as §1

Q: For RPS12 (UniProt P25398), which log2 fold change is on record?
A: The log2 fold change was 0.095.

Q: RUNX1 isoform 8 (UniProt Q01196) was tested. Which log2 fold change did it give?
A: Its log2 fold change is 0.076.

Q: With RAB9A (UniProt P51151) as the target, how does the log2 fold change read?
A: The log2 fold change was -0.021.

Q: How did the log2 fold change turn out when RPS9 (UniProt P46781) was run?
A: Its log2 fold change is 0.005.

Q: Which log2 fold change does the source give for SCG3 (UniProt Q8WXD2) here?
A: The log2 fold change was 0.05.

Q: How did the log2 fold change turn out when RNPEP (UniProt Q9H4A4) was run?
A: The log2 fold change was 0.004.

Q: For SCCPDH (UniProt Q8NBX0), which log2 fold change is on record?
A: Its log2 fold change is -0.031.

Q: How did the log2 fold change turn out when RABGGTA (UniProt Q92696) was run?
A: The log2 fold change was 0.

Q: RRAGB (UniProt Q5VZM2) was tested. Which log2 fold change did it give?
A: Its log2 fold change is -0.016.

Q: How did the log2 fold change turn out when RPS21 (UniProt P63220) was run?
A: The log2 fold change was 0.014.

Q: How did the log2 fold change turn out when RPP25L (UniProt Q8N5L8) was run?
A: Its log2 fold change is -0.014.

Q: SCAF11 (UniProt Q99590) was tested. Which log2 fold change did it give?
A: Its log2 fold change is -0.036.

Q: How did the log2 fold change turn out when RGS10 (UniProt O43665) was run?
A: The log2 fold change was -0.008.

Q: How did the log2 fold change turn out when RPL38 (UniProt P63173) was run?
A: Its log2 fold change is 0.013.

Q: How did the log2 fold change turn out when RNF167 (UniProt Q9H6Y7) was run?
A: Its log2 fold change is 0.064.

Q: SESN2 (UniProt P58004) was tested. Which log2 fold change did it give?
A: The log2 fold change was 0.041.

Q: For SEC31A (UniProt O94979), which log2 fold change is on record?
A: Its log2 fold change is 0.016.

Q: Which log2 fold change does the source give for RBM27 (UniProt Q9P2N5) here?
A: The log2 fold change was 0.088.

Q: Which log2 fold change does the source give for RAVER1 (UniProt E9PAU2) here?
A: The log2 fold change was 0.016.

Q: ROCK1 (UniProt Q13464) was tested. Which log2 fold change did it give?
A: Its log2 fold change is 0.249 (active).

Q: With SDCBP (UniProt O00560) as the target, how does the log2 fold change read?
A: The log2 fold change was 0.073.

Q: RMC1 (UniProt Q96DM3) was tested. Which log2 fold change did it give?
A: The log2 fold change was 0.028.

Q: With REL (UniProt Q04864) as the target, how does the log2 fold change read?
A: The log2 fold change was -0.039.

Q: Which log2 fold change does the source give for RAB8B (UniProt Q92930) here?
A: The log2 fold change was 0.019.

Q: For RPS20 isoform 2 (UniProt P60866), which log2 fold change is on record?
A: The log2 fold change was 0.195.

Q: RAC1 (UniProt P63000) was tested. Which log2 fold change did it give?
A: Its log2 fold change is -0.093.

Q: How did the log2 fold change turn out when SEC16A isoform 5 (UniProt O15027) was run?
A: Its log2 fold change is -0.027.

Q: RPRD1B (UniProt Q9NQG5) was tested. Which log2 fold change did it give?
A: Its log2 fold change is 0.022.

Q: With ROCK2 (UniProt O75116) as the target, how does the log2 fold change read?
A: The log2 fold change was 0.29 (active).

Q: How did the log2 fold change turn out when RALY (UniProt Q9UKM9) was run?
A: The log2 fold change was 0.068.

Q: For SETD3 (UniProt Q86TU7), which log2 fold change is on record?
A: The log2 fold change was -0.03.

Q: For RBIS (UniProt Q8N0T1), which log2 fold change is on record?
A: The log2 fold change was 0.066.

Q: With RBM26 isoform 2 (UniProt Q5T8P6) as the target, how does the log2 fold change read?
A: The log2 fold change was 0.014.

compound: CC1=C(C2=C(C=C1)C(=O)C3=CC=CC=C3N2CCCN)C; assay: as above
Procedure, shortened: as §1

Q: For RPS12 (UniProt P25398), which log2 fold change is on record?
A: Its log2 fold change is -0.314 (active).

Q: With RAB9A (UniProt P51151) as the target, how does the log2 fold change read?
A: Its log2 fold change is 0.06.

Q: How did the log2 fold change turn out when RPS9 (UniProt P46781) was run?
A: The log2 fold change was -0.585 (active).

Q: How did the log2 fold change turn out when SCG3 (UniProt Q8WXD2) was run?
A: The log2 fold change was -0.359.

Q: RNPEP (UniProt Q9H4A4) was tested. Which log2 fold change did it give?
A: Its log2 fold change is 0.137.

Q: For SCCPDH (UniProt Q8NBX0), which log2 fold change is on record?
A: The log2 fold change was 0.023.

Q: How did the log2 fold change turn out when RABGGTA (UniProt Q92696) was run?
A: Its log2 fold change is 0.046.

Q: How did the log2 fold change turn out when RRAGB (UniProt Q5VZM2) was run?
A: The log2 fold change was 0.026.

Q: With RPS21 (UniProt P63220) as the target, how does the log2 fold change read?
A: The log2 fold change was -0.02.

Q: Which log2 fold change does the source give for RPP25L (UniProt Q8N5L8) here?
A: The log2 fold change was -0.288 (active).

Q: Which log2 fold change does the source give for SCAF11 (UniProt Q99590) here?
A: Its log2 fold change is 0.112.

Q: Which log2 fold change does the source give for RGS10 (UniProt O43665) here?
A: Its log2 fold change is 0.015.

Q: RPL38 (UniProt P63173) was tested. Which log2 fold change did it give?
A: Its log2 fold change is -0.026.

Q: For RNF167 (UniProt Q9H6Y7), which log2 fold change is on record?
A: Its log2 fold change is 0.

Q: SESN2 (UniProt P58004) was tested. Which log2 fold change did it give?
A: The log2 fold change was -0.017.

Q: With SEC31A (UniProt O94979) as the target, how does the log2 fold change read?
A: The log2 fold change was 0.095.

Q: How did the log2 fold change turn out when RBM27 (UniProt Q9P2N5) was run?
A: Its log2 fold change is 0.05.

Q: Which log2 fold change does the source give for RAVER1 (UniProt E9PAU2) here?
A: Its log2 fold change is -0.694.

Q: How did the log2 fold change turn out when ROCK1 (UniProt Q13464) was run?
A: Its log2 fold change is -0.013.

Q: Which log2 fold change does the source give for SDCBP (UniProt O00560) here?
A: The log2 fold change was -0.007.

Q: Which log2 fold change does the source give for RMC1 (UniProt Q96DM3) here?
A: The log2 fold change was 0.039.

Q: How did the log2 fold change turn out when REL (UniProt Q04864) was run?
A: The log2 fold change was 0.005.

Q: How did the log2 fold change turn out when RAB8B (UniProt Q92930) was run?
A: Its log2 fold change is 0.004.

Q: RPS20 isoform 2 (UniProt P60866) was tested. Which log2 fold change did it give?
A: Its log2 fold change is -0.368 (active).

Q: For RAC1 (UniProt P63000), which log2 fold change is on record?
A: Its log2 fold change is -0.002.

Q: Which log2 fold change does the source give for SEC16A isoform 5 (UniProt O15027) here?
A: The log2 fold change was 0.025.

Q: Which log2 fold change does the source give for RPRD1B (UniProt Q9NQG5) here?
A: Its log2 fold change is 0.104.

Q: With ROCK2 (UniProt O75116) as the target, how does the log2 fold change read?
A: Its log2 fold change is 0.

Q: RALY (UniProt Q9UKM9) was tested. Which log2 fold change did it give?
A: The log2 fold change was -0.311.

Q: For SETD3 (UniProt Q86TU7), which log2 fold change is on record?
A: Its log2 fold change is 0.05.

Q: For RBIS (UniProt Q8N0T1), which log2 fold change is on record?
A: The log2 fold change was -0.478 (active).

Q: RBM26 isoform 2 (UniProt Q5T8P6) was tested. Which log2 fold change did it give?
A: Its log2 fold change is 0.06.
